From PubChem
Shown are actives, neighbours in structure and some others; about 2.4% of the full set was active somewhere.
D2 ag-1 = human D2 receptor agonism in beta-arrestin assay; DiscoveRx PathHunter D2 beta-arrestin, luminescence, 90 min; 100% = 57 uM dopamine signal; activation, % (test concentration not listed); 360,000 tested, 0.084% active; AID 624465; in the data active = activation above about 40%; inconclusive = between about 15% and that limit
Target sequence (P14416 whole entry, looked up): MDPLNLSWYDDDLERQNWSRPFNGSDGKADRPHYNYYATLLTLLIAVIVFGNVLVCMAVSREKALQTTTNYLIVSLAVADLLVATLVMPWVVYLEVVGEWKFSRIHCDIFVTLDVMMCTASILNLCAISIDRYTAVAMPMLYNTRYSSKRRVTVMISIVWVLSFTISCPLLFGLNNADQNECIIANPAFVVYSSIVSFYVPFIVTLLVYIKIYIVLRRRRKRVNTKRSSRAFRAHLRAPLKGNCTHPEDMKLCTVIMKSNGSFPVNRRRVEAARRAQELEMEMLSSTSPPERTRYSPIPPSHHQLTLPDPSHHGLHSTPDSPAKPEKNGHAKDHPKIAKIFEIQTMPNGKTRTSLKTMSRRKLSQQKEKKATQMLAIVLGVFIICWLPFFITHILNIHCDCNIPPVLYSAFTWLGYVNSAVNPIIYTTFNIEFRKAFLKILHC
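Agonist mode: compounds alone added to overnight-plated D2 PathHunter cells for 90 min at 37 C, with 57 uM final dopamine (EC100) defining full response. Beta-arrestin recruitment detected by chemiluminescent reagent, read after 1 h at ambient temperature.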
D2 PAM-1 = positively modulates the human D2 dopamine receptor allosterically | HEK293 T-REx D2, calcium flux, EC20 dopamine potentiation | potentiation, % at 10 µM | 340,000 tested, 0.34% active;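 active = potentiation over 3 SD above the plate norm, cut at about 30% in these data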; note: 0% is about no effect
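Calcium flux readout, no-wash dye, 1 read/s. Inducible HEK293 Trex D2 line, overnight 30 C. Compound alone 180 s (agonist flags), then EC20 dopamine, another 180 s to score potentiation.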
D2 ag-2 = agonists of human D2 dopamine receptor; P14416; HEK293 T-REx D2 cells, calcium flux agonist mode; activation, % at 2 µM; 340,000 tested, 0.53% active; AID 485358;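 active = activation over 3 SD above normal in the single-dose calcium agonist read, cut at about 30% in these data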; note: 0% is about no effect
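Tetracycline-induced HEK293 Trex cells with D2 receptor force-coupled to calcium signaling, plated overnight at 30 C and loaded with no-wash calcium dye. Calcium flux read kinetically for 180 s after compound addition; responses flag agonists.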
D2 PAM-2 = human D2 receptor positive allosteric modulation; P14416; DiscoveRx D2 beta-arrestin cells, luminescence, 90 min; 100% = 57 uM dopamine signal; potentiation, % (no concentration beside the values); 360,000 tested, 0.23% active; AID 624464; in the data active = potentiation above about 50%; inconclusive = mostly about 30% to 49%
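D2 cells co-treated with compound plus 50 nM dopamine (EC20) for 90 min at 37 deg C to detect potentiation. Beta-arrestin recruitment was read as enzyme-fragment luminescence after 1 h at ambient temperature. Full response was set by 57 uM dopamine.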
D2 antagonist = antagonizes the human D2 dopamine receptor. HEK293 TREx D2 cells, calcium flux, dopamine EC80. inhibition, % at 10 µM. 340,000 tested, 2% active. AID 485344; in the data active = inhibition above about 30%; inactive = below that, where a call was filed; note: 0% is about no effect
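Calcium flux kinetic readout in an inducible HEK293 TREx D2 line plated overnight at 30 C. After 180 s compound exposure, an EC80 dopamine challenge follows with another 180 s kinetic read to detect antagonism.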
D3 arrestin ag = activates human D3 dopamine receptor beta-arrestin recruitment; DiscoveRx D3 beta-arrestin cells, luminescence, 90 min; shares compounds with D2 ag-2; 2,300 tested, 4% active; Potency, µM (titrated, usually from 76.9 µM), for the others: top-dose activation, hits mostly activators;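 note: potency is the fitted concentration of half-maximal effect; 100% = dopamine control response; nearly all actives have a fitted effect of over 70% in size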
D2 ag-3 = activates human D2 dopamine receptor in D3 counterscreen. 2,300 tested, 5.9% active. shares compounds with D2 ag-2. AID 720507. Potency, µM (highest dose often 76.9 µM), inactives show at the top dose activation, hits mostly activators. DiscoveRx PathHunter D2 beta-arrestin, luminescence, 90 min; response scale: percent relative to full dopamine signal; note: potency is the fitted concentration of half-maximal effect; % of control where 0% means no effect; nearly all actives have a fitted effect of over 70% in size
* hit, by the source's call; ? = inconclusive; / = no result shown. Unless noted, calls come from the whole dose curve; as a rule, active = well fitted activation curve with a large enough effect; inconclusive = small, poorly fitted or top-dose-only effect; inactive = flat fitted curve, though single readings scatter.

SMILES	D2 ag-1	D2 PAM-1	D2 ag-2	D2 PAM-2	D2 antagonist	D3 arrestin ag	D2 ag-3
CCN1CC2=C(OC(N)=C(C#N)C2c2cccs2)/C(=C\c2cccs2)C1 (stereo not given)	0.4	-23.3	41.1*	-21.5	27.4	-10.9%	-1.9%
CN1CCN(CCC(=O)N2c3ccccc3Sc3ccc(C(F)(F)F)cc32)CC1	-1.2	-18.0	0.1	-24.9	-17.4	/	/
CC(=O)CC(C)(C)NC(C)=S	-1.8	-16.1	34.3*	-6.6	-8.4	-15.8%	-4.2%
O=C(CN(Cc1ccc(F)cc1)C(=O)CNS(=O)(=O)c1ccc(F)cc1)NCC1CCCO1 (stereo not given)	2.6	-0.6	3.5	4.0	9.2	1.1%	-0.8%
CC(C)C(=O)Nc1ccc2c(c1)nc(CCN1CCN(c3ccccn3)CC1)n2C	?	-21.8	66.9*	-2.1	32.6*	?	16.5%
CCN(CC)CCNC(=O)c1cc2c(-c3ccc(Cl)cc3)nn(C)c2s1	0.4	-14.0	6.5	10.5	2.3	/	/
O=S(=O)(c1ccc(OCC(O)CN2CCC(Cc3ccccc3)CC2)cc1)N1CCOCC1 (stereo not given)	6.5	-23.4	63.1*	-16.4	27.3	-4.3%	20.4%
Cc1ccc(CNC(=O)c2cnc(N(C)C)nc2)cc1	/	0.5	0.3	/	/	/	/
CCOC(=O)C1CCN(CC(O)COc2ccc(C(=O)CC)cc2)CC1 (stereo not given)	?	-30.7	79.0*	10.1	55.6*	3.2%	?
CCNS(=O)(=O)c1ccc2c3c(cccc13)C(=O)N2	-2.3	-10.8	48.2*	-4.9	-3.3	-0.3%	0.1%
CCCCn1c(N)c(N(CCOC)C(=O)Cn2c(=O)cnc3ccccc32)c(=O)[nH]c1=O	7.8	0.2	1.3	-5.8	-6.7	-4.0%	-3.0%
COc1cccc(NC(=O)CN(CCc2ccccc2)S(=O)(=O)c2ccc(Cl)cc2)c1	/	-2.2	0.2	/	/	/	/
CCCOc1ccc(C(=O)NNC(=S)NC(=O)c2ccco2)cc1	-9.0	-4.1	33.9*	-12.8	15.0	-5.5%	-9.0%
COc1cc(CN2CCC(C(=O)N3CCN(c4ccccc4F)CC3)CC2)cc(OC)c1O	2.2	0.4	1.1	-13.3	33.7*	11.8%	10.7%
Cc1cccc(C)c1OCC(O)CN1CCN(c2ccccn2)CC1 (stereo not given)	?	-19.5	76.6*	?	77.5*	0.199µM*	5.01µM*
CCc1ccc(NC(=O)N(Cc2c[nH]c3ccccc23)C2CCCCC2)cc1	/	-13.3	0.0	/	/	/	/
COc1cc2c(cc1OC)-c1nnnn1C(C)(C)C2	1.2	-0.6	0.2	-5.0	-0.8	/	/
CCCN1CCN(CCCNC(=O)c2ccc3c(=O)n(CCc4ccccc4)c(=O)[nH]c3c2)CC1	9.4	-23.1	68.0*	5.9	30.5*	-3.2%	16.7%
Cc1ccccc1NC(=O)NCCCN1CCN(c2ccccc2F)CC1	/	-23.3	/	/	/	/	/
CCCN(CCC)CCNC(=O)c1cc2c(-c3ccc(Cl)cc3)nn(C)c2s1	?	-16.4	45.0*	-3.2	37.0*	12.3%	?
Cc1cccc(CN2CCN(c3ncccn3)CC2)c1	?	-30.4	86.8*	?	82.8*	?	7.94µM*
Cc1ccc(NC(=O)C2CCN(c3ncnc4c3nc3n4CCCCC3)CC2)cc1Cl	0.4	-6.4	-0.3	-6.3	-14.2	/	/
O=c1cc(-c2ccccc2)n2c(SCc3ccc([N+](=O)[O-])cc3)nnc2[nH]1	/	-0.4	0.2	/	/	/	/
COC(=O)c1ccc(N/C=C/C(=O)c2ccccc2)cc1	-2.4	12.1	-0.1	1.0	17.9	-5.5%	-3.9%
CCCC(CCC)C(=O)NC1CCN(Cc2ccccc2)CC1	0.1	-17.7	-0.3	-11.6	17.5	/	/
SMILES	D2 ag-1	D2 PAM-1	D2 ag-2	D2 PAM-2	D2 antagonist	D3 arrestin ag	D2 ag-3
CCN1c2ccccc2-c2nc(SCC(=O)Nc3cc(F)ccc3F)ncc2S1(=O)=O	/	1.0	1.2	/	/	/	/
COc1ccc2cc(C=O)n(C)c2c1	-3.9	1.3	0.1	0.9	-1.1	2.2%	-4.6%
C=CC[C@@H]1Cc2c(Br)ccc(Br)c2[C@@H](CC=C)N1	?	3.2	6.1	12.0	-5.1	/	/
CCOc1ccccc1N1CCN(Cc2c(C)n(C)n(-c3ccccc3)c2=O)CC1	-3.5	-24.6	30.7*	-6.8	84.6*	-10.3%	1.3%
CCOC(=O)c1ccc(-c2c(-c3ccc(OC)cc3)oc(=O)c3cc(OC)c(OC)cc23)cc1F	1.0	/	/	3.4	/	-2.8%	-0.7%
COc1ccc(NC(=S)N2CCN(c3ccccn3)CC2)cc1OC	2.5	-12.6	49.4*	-0.3	2.3	-5.3%	-2.6%
O=C(C[n+]1cc(-c2ccccc2)n2c1CCC2)Nc1nc(-c2ccc(F)cc2)cs1	4.8	-23.1	75.8*	-20.1	75.6*	23.5%	?
Cc1ccc(NC(=O)C[n+]2cc(-c3ccccc3)n3c2CCC3)c(C)c1	0.6	-20.1	81.2*	-5.1	65.4*	-23.3%	0.1%
COc1cccc(NC(=O)CN(C)C(=O)c2csc3c2CCCC3)c1	5.3	/	/	-2.3	/	-5.6%	-2.7%
CC(=O)N1CCOc2cc(S(=O)(=O)NCc3ccc(C)cc3)c(Cl)cc21	/	7.5	-0.4	/	/	/	/
COc1cc(C=NCC2OCCc3ccccc32)cc(OC)c1 (stereo not given)	5.5	-12.5	41.7*	-6.7	-4.0	11.7%	8.8%
O=C(NCCN1CCN(c2ccccc2)CC1)C1CCN(S(=O)(=O)c2cccc3nsnc23)CC1	?	/	28.5	-1.4	55.5*	?	22.0%
COc1ccccc1NS(=O)(=O)c1ccc(NC(=O)c2nc3nc(C)cc(C(F)F)n3n2)cc1	-3.1	9.1	-2.1	-0.2	38.6*	-5.5%	0.9%
CCOC(=O)c1nc2nc(-c3cccs3)cc(C(F)(F)F)n2n1	3.0	13.0	2.3	-8.4	-4.1	/	/
COc1ccc(CC(=O)NC(C)(C)CC(C)=O)cc1OC	-2.1	5.5	0.1	0.0	-11.0	/	/
COc1ccccc1CNC(=O)COC(=O)CSc1ccc(C)c(C)c1	-3.3	-5.0	-0.4	-11.7	-4.6	-7.0%	-4.9%
COc1cccc(C2CC(=O)Nc3cc4c(cc32)CCC4)c1 (stereo not given)	-6.7	12.5	-1.3	-3.7	10.2	22.6%	10.3%
O=C(CSc1ncn[nH]1)N1N=C2/C(=C/c3ccccc3)CCCC2C1c1ccccc1 (stereo not given)	11.7	-13.6	41.3*	9.4	33.3*	6.3%	?
CC1CN(C(=O)c2ccc(NS(=O)(=O)c3cccc(Cl)c3)cc2)CC(C)O1 (stereo not given)	0.2	-4.5	0.2	0.9	-0.9	1.3%	-3.4%
